In PubChem BioAssay AID2289 (National Center for Advancing Translational Sciences (NCATS), 2010):
The whole screen tested about 340,000 compounds, of which about 3,300 (0.97%) were called active. Not shown: some 9% with an inconclusive outcome. Calls follow the shape of the dose curve; as a rule, active = well fitted inhibition curve with a large enough effect; inconclusive = small, poorly fitted or top-dose-only effect, or effect the other way; inactive = flat fitted curve, though single readings scatter. The list shows a part of the results.

Test: qHTS Assay for Modulators of miRNAs and/or Inhibitors of miR-21; also: nearly all actives have a fitted effect of over 55% in size
Details: HeLa miR-21-FLuc reporter, luciferase luminescence, 48 h; actives lower the signal
Text: MLSCN Grant: 1 R21 NS059478-01 Assay Provider: Qihong Huang, The Wistar Institute NCGC Assay Overview: MicroRNAs (miRNAs) are endogenously encoded small (~20-25 nucleotides), nonprotein-coding RNAs that are involved in post-transcriptional repression of target messenger RNAs (mRNAs) (Le and Hannon, 2004). Estimated to be involved in the regulation of 30% of all protein-coding mRNAs (Filipowicz et al., 2008), miRNAs play a significant role in many biological processes including cellular differentiation and tissue development (Ghildiyal and Zamore, 2009).
NCGC Assay Protocol Summary: Reagents: HeLa cells stably expressing firefly luciferase (FLuc) under the control of a CMV promoter (upstream) and a miR-21 binding sequence directly downstream of the gene. These cells endogenously express miR-21. Control compounds used were compound C3 (provided by collaborator), N6-phenyladenosine (MP Biomedicals, 0215379625), and DMSO. Assay Summary: 6uL of HeLa miR-21-FLuc cells in assay buffer (DMEM, Invitrogen #21063-029; 10% FBS, HyClone #SH30071.03) were dispensed at 2000cells/well (3.3 x 10^5 cells/mL) into Greiner solid-white TC-treated 1536-well plates using a Multidrop Combi (Thermo Fisher Scientific). Plates were incubated for one hour at 37 degree Celsius, 95% humidity, 5% CO2. These assay plates were then treated with 23nL of compound or DMSO using a Kalypsys pin tool, which allows for delivery of a 24-point titration of each compound to the assay plate, with a final compound concentration ranging from approximately 40uM to 5pM. Assay plates were then incubated for 48 hours. After incubation, plates were allowed to come to RT for one hour prior to delivery of 3uL of 3X luciferase detection reagent. After a 15 minute incubation to allow for cell lysis, luciferase activity was measured using a ViewLux CCD imager (PerkinElmer), with an average exposure time of 2-12 seconds. Keywords: NIH Roadmap, MLPCN, MLSMR, qHTS, miR-21, microRNA, firefly luciferase, FLuc.
Potency is read from the fitted curve at half-maximal effect.

| Compound | Potency |
| --- | --- |
| Cc1cccc(N=Nc2ccc(N(C)C)cc2)c1 | 2.93 µM (active) |
| O=c1c2ccccc2[nH]c(=S)n1-c1ccc2c(c1)OCCO2 | 7.36 µM (active) |
| CCN(CC)c1ccc(/C=C2\C(=O)NC(=S)N(C)C2=O)o1 | 1.31 µM (active) |
| O=c1c2ccccc2nc(Cc2ccccc2)n1-c1ccccc1 | 5.85 µM (active) |
| O=c1cc(-c2ccc(O)c(O)c2)oc2cc(O)cc(O)c12 | 3.29 µM (active) |
| O=C(CSCc1ccccc1)Nc1ccc2c(c1)OCO2 | 5.21 µM (active) |
| Cc1nc2ccc(NC(=O)C3COc4ccccc4O3)cc2s1 (stereo not given) | 7.36 µM (active) |
| CCCCn1c(O)c(/C(C)=N/NC(=O)Nc2ccccc2)c(=O)[nH]c1=O | 11.7 µM (active) |
| Cc1ccc(NN=C2C(=O)OC(C)(C)OC2=O)c(C)c1 | 11.7 µM (active) |
| Cc1cccc(OCCn2c(=O)oc3ccc(C)cc32)c1 | 14.7 µM (active) |
| Cc1ccnc(SCc2nc3ccccc3s2)n1 | 7.36 µM (active) |
| O=c1oc2ccccc2n1CCCOc1ccccc1 | 13.1 µM (active) |
| O=C(Nc1nc2c(s1)CCCCCC2)Nc1ccc(F)cc1F | 0.329 µM (active) |
| O=C(NCC(c1cccnc1)N1CCOCC1)Oc1ccccc1 (stereo not given) | 16.5 µM (active) |
| O=C(NNc1c(F)c(F)cc(F)c1F)c1cc2ccccc2oc1=O | 8.26 µM (active) |
| CN1C(=O)/C(=C/c2ccc(N3CCCCCC3)o2)C(=O)NC1=S | 0.826 µM (active) |
| Cc1nc(Cl)sc1C(=O)Nc1ccc2ccccc2c1 | 5.85 µM (active) |
| COc1ccc(-c2cc(=NCCC(=O)O)c3cc(C)ccc3o2)cc1 | 0.656 µM (active) |
| Cn1nnc2cc(NC(=O)Nc3cccc(Cl)c3)ccc21 | 1.47 µM (active) |
| COc1ccc2nc(NC3=NCCN3)sc2c1 | 1.65 µM (active) |
| c1ccc2c(CN3CCCCCC3)c[nH]c2c1 | 2.93 µM (active) |
| Cn1cnc2cc(NC(=O)c3ccc(Cl)cc3)ccc21 | 1.85 µM (active) |
| CN(CC(=O)N1CCc2ccccc21)S(=O)(=O)c1cccs1 | 5.85 µM (active) |
| O=C(Oc1ccc2cc(Br)ccc2c1)N1CCCCCC1 | 4.14 µM (active) |
| CC(=O)Nc1ccccc1C(=O)OCC(=O)c1ccccc1Cl | 14.7 µM (active) |

| Compound | Potency |
| --- | --- |
| BrCC1C[n+]2c(SCc3ccccc3)nc3sc4c(c3c2O1)CCCC4 (stereo not given) | 16.5 µM (active) |
| COc1ccccc1N=Nc1c(O)[nH]c(=S)[nH]c1=O | 13.1 µM (active) |
| COc1ccc(-c2cc(=NCC(=O)O)c3ccccc3o2)cc1 | 3.69 µM (active) |
| c1ccc(-c2nc(N3CCOCC3)s[n+]2-c2ccccc2)cc1 | 13.1 µM (active) |
| CCCCN1CC(O)=C(c2nc3ccccc3s2)C1=N | 6.56 µM (active) |
| Cc1ccc(-c2cc(NC(=O)c3ccccc3)on2)cc1 | 2.93 µM (active) |
| O=C(c1cc(-c2cccc(Cl)c2)on1)N1CCOCC1 | 8.26 µM (active) |
| CCN(CC)C(=O)Oc1ccc2cc(Br)ccc2c1 | 11.7 µM (active) |
| CC1CCc2c(sc3nc(CSc4n[nH]c(N)n4)[nH]c(=O)c23)C1 (stereo not given) | 16.5 µM (active) |
| c1ccc(CN2CCc3nc4ccccc4cc3C2)cc1 | 14.7 µM (active) |
| Cc1ccc(-c2nn(Cc3ccccc3)cc2C=O)cc1 | 6.56 µM (active) |
| Cc1nc2ccc(NC(=O)c3ccc(Cl)s3)cc2s1 | 2.93 µM (active) |
| Cc1cc(C(=O)Nc2ccc3c(c2)OCCO3)nn1C(C)(C)C | 5.85 µM (active) |
| COc1ccc(CNC(=O)c2ccc(C(C)C)cc2)cc1 | 3.29 µM (active) |
| CC(C)(C)n1cc(C(=O)c2ccc3ccccc3c2O)cn1 | 0.233 µM (active) |
| Cc1ccc(NC(=O)O/N=C/c2cccc([N+](=O)[O-])c2)cc1 | 16.5 µM (active) |
| COc1ccc(NC(=O)CCCn2c(=O)oc3ccccc32)cc1Cl | 9.27 µM (active) |
| Cc1cc(C(=O)Nc2ccccc2)nn1C(C)(C)C | 2.07 µM (active) |
| Cc1ccc(-c2nc(N3CCOCC3)s[n+]2-c2ccccc2)cc1 | 5.21 µM (active) |
| COc1ccc(CCN2CCCC(CN(C)C(=O)c3cc(C)oc3C)C2)cc1 (stereo not given) | 4.65 µM (active) |
| COc1ccc(-c2n[nH]c(=S)n2-c2ccc3c(c2)OCCO3)cc1OC | 16.5 µM (active) |
| Cc1cnn(-c2cc(Oc3ccccc3)ncn2)c1 | 16.5 µM (active) |
| CN(C)C(=O)Oc1ccc2c(c1)O/C(=C\c1ccccc1)C2=O | 4.65 µM (active) |
| Nc1nc(SCc2ccc(Cl)cc2Cl)n[nH]1 | 14.7 µM (active) |
| COC(=O)C(O)(c1ccc(NC(=O)NC2CCCCC2)cc1)C(F)(F)F (stereo not given) | 8.26 µM (active) |
